Experimental data published in PubChem BioAssay (NCI).
Compounds without any hit were thinned out: in the full panel of roughly 83,000, 20% have a hit.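 Each cell line was grown in a 96-well plate and treated with one concentration of compound for 48 hours. Values below 10 were considered active.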 Active and inactive are the calls of the source.

The compounds below were run on MOLT-4 leukemia (assay: NCI-60 one-dose screen, 48 h (100 = growth as untreated, 0 = no growth, -100 = all killed)). Conditions: 10 µM.
Description: Growth inhibition of the MOLT-4 human tumor cell line is measured as a screen for anti-cancer activity. Cells are grown in 96 well plates and exposed to the test compound for 48 hours. Compounds are tested at a single concentration, which is 10^-5 M for most compounds. The reported endpoint is percent growth (GI% or GIPRCNT), where numbers from 0 - 100% represent growth inhibition, and numbers from -100% - 0 represent cell death. For example, a value of 40 represents 60% growth inhibition. A value of 0 means no net growth occurred over the course of the experiment. A value of -40 indicates 40% of cells at the beginning of the experiment died by the end of the experiment. A value of -100 means all cells are dead at the end of the experiment.
NCI-60 Human Tumor Cell Lines Screen was performed using the standard one-dose NCI protocol, which is described in more detail at https://dtp.cancer.gov/discovery_development/nci-60/default.htm.
Compounds with GIPRCNT values below 10 were considered active. Activity score was based on GIPRCNT using the following formula: […]
Score is 0 for GIPRCNT values of 100 or above, 50 for GIPRCNT values of 0, and 100 for GIPRCNT values of -100.
For CC(C)N(CCOc1ccc(-c2nc3sccn3c2-c2ccnc(S(C)(=O)=O)n2)cc1)C(C)C, the growth was 52.4% (inactive).
In the case of COc1ccc(-c2cc(-c3ccc(OC)c(OC)c3)nc(SCCCC(=O)NO)n2)cc1, the growth is reported as 7.15% (active).
In the case of CCCCCCCCCCOC(c1ccccc1)c1ccccc1, the growth is reported as 84.5% (inactive).
With NC(=O)c1cccc(-n2ccc3cc(NC(=O)Nc4ccc(Cl)c(C(F)(F)F)c4)ccc32)n1 the growth was 52% (inactive).
With Cc1cc(Br)nnc1Br the growth was 93.4% (inactive).
With CCOC(=O)c1sc2ncnc(Nc3ccc(NC(=O)Nc4ccc(Cl)cc4)cc3)c2c1C the growth was 66.3% (inactive).
CC(=O)OC/C=C(/C)C[P+](c1ccccc1)(c1ccccc1)c1ccccc1 was tested, and the growth was 78.2% (inactive).
With COc1cc(/C=C2\CCCC3=C2NC(N)=NC3c2cc(OC)c(OC)c(OC)c2)cc(OC)c1OC (stereo not given) the growth was -3.56% (active).
Nc1ncnc2c1ncn2C1(CO)OCC(O)C(O)C1O (stereo not given) was tested, and the growth was 105% (inactive).
CCOC(=O)c1cc(C(=O)c2ccc(OC)c(OC)c2)n2ccncc12 was tested, and the growth was 94.2% (inactive).
In the case of CC1OC2CC(=O)OC2C2=C1C(=O)c1c(O)c3c(c(O)c1C2=O)C1CC(O)C3(O)C(C)O1 (stereo not given), the growth is reported as -21.7% (active).
For Cc1cc(O)ccc1C1=NN(c2ccc(S(C)(=O)=O)cc2)C(=O)CC1, the growth was 52.7% (inactive).
In the case of O=C(N/N=C/c1cc([N+](=O)[O-])ccc1O)c1cccc2ccccc12, the growth is reported as 9.21% (active).
COc1ccc(/C=C2\CCCC3C2=Nc2ccccc2NC3c2ccc(OC)cc2)cc1 (stereo not given) was tested, and the growth was 72% (inactive).
With C=CCn1c(SCC(=O)Nc2ccc(C(=O)/C=C/c3ccc(OC)cc3)cc2)nnc1-c1ccc(OC)c(OC)c1 the growth was 49.7% (inactive).
For CCCN1CN2C(=O)N3CN(CCC)CN4C(=S)N(C1)C2C34 (stereo not given), the growth was 103% (inactive).
For CC[C@@H](C(=O)[C@@H](C)[C@@H](O)[C@H](C)[C@@H]1O[C@@H]([C@@H](CC)C(=O)O)CC[C@@H]1C)C1O[C@]2(C=CC(=O)[C@]3(CC[C@@](C)([C@H]4CC[C@](O)(CC)[C@H](C)O4)O3)O2)[C@H](C)C[C@@H]1C (stereo not given in full), the growth was 40.6% (inactive).
With COc1cc2cc(Oc3ccc(NC(=O)c4ccc(Cl)c(C(F)(F)F)c4)cc3)c(C)nc2cc1OC the growth was 18% (inactive).
CSc1ccc(-c2cc(-c3ccc(NC(=O)CCCN4CCCC4)cc3)nc(-c3ccc(NC(=O)CCCN4CCCC4)cc3)c2)cc1 was tested, and the growth was 4.93% (active).
Clc1nc2ccccc2cc1Cn1nnc(Cc2ccccc2)n1 was tested, and the growth was 43.1% (inactive).
For Cc1ccc(NCCN(C)CC(C)O)c2c(=O)c3ccccc3sc12 (stereo not given), the growth was 2.58% (active).
O=C1CCn2c1c(O)c1ccccc1c2=O was tested, and the growth was 106% (inactive).
For COc1ccc(-c2nn(-c3cccc(Cl)c3)cc2/C=C2\NC(=S)N(c3ccc(Cl)cc3)C2=O)cc1, the growth was -22.9% (active).
For C[C@]12CC[C@@H]3c4ccc(OS(=O)(=O)O)cc4CC[C@H]3[C@@H]1CC[C@@H]2NS(=O)(=O)c1ccc(-c2ccccc2)cc1, the growth was 31.4% (inactive).
In the case of N#Cc1c(-c2ccc(Cl)cc2)csc1NC(=O)Nc1ccc(Cl)c(C(F)(F)F)c1, the growth is reported as 1.45% (active).
In the case of COC(=O)c1cc2oc(/C=C3/SC(=S)N(N)C3=O)cc2n1Cc1ccccc1, the growth is reported as 4.64% (active).
With CNS(=O)(=O)Oc1ccc(-c2ccc3occc3c2)cc1 the growth was 96.2% (inactive).
O=C(CCC(C(=O)c1ccccc1)c1ccccc1)c1ccccc1 (stereo not given) was tested, and the growth was 46.2% (inactive).
N#CCc1csc(Cc2ccccc2)n1 was tested, and the growth was 101% (inactive).
With CC(CN(C)C)Oc1ccccc1NC1=C(Cl)C(=O)C(Nc2ccccc2OC(C)CN(C)C)=C(Cl)C1=O (stereo not given) the growth was -30.8% (active).
For C/C=C/CSC(C)(C)C(=O)NC, the growth was 102% (inactive).
With CCn1cc(CNc2ccc(C(=O)Nc3ccc4ccccc4c3)cc2)c(C)n1 the growth was 15.5% (inactive).
For O=c1cn[nH]c2ccc(Br)cc12, the growth was 86.5% (inactive).
COc1cc(-c2nn(-c3cccc(NC(=O)NCCNS(=O)(=O)c4ccc(Cl)cc4)c3)cc2-c2ccncc2)ccc1Cl was tested, and the growth was 12.1% (inactive).
CC(C)(C)c1ccc(S(=O)(=O)N[C@H]2CC[C@H]3[C@@H]4CCc5cc(O)ccc5[C@H]4CC[C@]23C)cc1 was tested, and the growth was 16.8% (inactive).
COc1cc2cc(Oc3ccc(NC(=O)Nc4cccc(C(F)(F)F)c4)cc3)c(C)nc2cc1OC was tested, and the growth was 0.812% (active).
With Cc1ccc(NC(=S)NNC(=S)Nc2ccc(C)cc2)cc1 the growth was 45.3% (inactive).
For C[C@@H](O)[C@H]1C(=O)N2C(C(=O)O)=C(SCCN=CN)C[C@H]12, the growth was -13.9% (active).
For C=CCN(CC=C)C(=O)[C@H](CC)[C@@H]1CC[C@@H](C)[C@@H]([C@H](C)[C@@H](O)[C@@H](C)C(=O)[C@H](CC)C2O[C@]3(C=CC(=O)[C@]4(CC[C@@](C)([C@H]5CC[C@](O)(CC)[C@H](C)O5)O4)O3)[C@H](C)C[C@@H]2C)O1 (stereo not given in full), the growth was 28.8% (inactive).
In the case of CC(C)[N+]1(C)C2CC[C@@H]1CC(OC(=O)C(CO)c1ccccc1)C2 (stereo not given in full), the growth is reported as 121% (inactive).
